This is an account of results in PubChem BioAssay (NCATS).

Records with an inconclusive call do not appear.

This assay in a line: qHTS Assay for Lipid Storage Modulators (AID 1519). The following applies: Drosophila S3 cells, BODIPY lipid droplet/cell ratio, laser cytometry; measured here: cell count channel max response; cells loaded with oleic acid. A digest of the protocol: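 Cells seeded at 5,000 per well were treated with compounds over a concentration series and loaded with oleic acid (400 uM, as added). Lipid droplet fluorescence (488 nm excitation, 500-530 nm channel) was read by laser-scanning cytometry and normalized to 20 uM Triacsin C.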
For orientation: qHTS replaces the single test concentration by a dilution series.
As to `Cc1nc2cnc(N3CCOCC3)nc2n(C[C@H]2CCCO2)c1=O`, the max response is 10.2%.

`CN(C)Cc1ccccc1-c1nc(NCc2cccs2)c2ccccc2n1`: the max response came out at 16.9%.

On to `CN(C)c1ncc2nc(-c3ccccc3)c(=O)n(-c3ccccc3)c2n1`, for which the max response is 22.5%.

Regarding `N#Cc1cccc(-c2nc3cnc(N4CCOCC4)nc3n(C[C@H]3CCCO3)c2=O)c1`, the max response turned out to be 10%.

As to `COc1ccc(-c2nc3cnc(Nc4cccc(OC)c4)nc3n(C3CC3)c2=O)cc1`, the max response turned out to be 17.2%.

With `CN(C)c1ncc2nc(-c3cn(C)c4ccccc34)c(=O)n(C[C@H]3CCCO3)c2n1`, the max response turned out to be 5.1%.

As to `CN(C)c1ncc2nc(-c3ccc(F)cc3)c(=O)n(C[C@H]3CCCO3)c2n1`, the max response is 12.6%.

Regarding `CN(C)c1ccc(-c2cc(Nc3ccc(F)cc3)ncn2)cc1`, the max response is -11.3%.

As to `COc1ncc2nc(C)c(=O)n(C3CC3)c2n1`, the max response is 28.7%.

On to `CN(C)Cc1ccccc1-c1cc(N(C)Cc2ccco2)ncn1`, for which the max response was found to be 19.9%.

On to `CN(Cc1ccco1)c1ncncc1-c1ccccc1Cl`, for which the max response is 14.4%.

As for `CN1CCN(c2ncc3ncc(=O)n(C[C@H]4CCCO4)c3n2)CC1`, the max response is 7.9%.

Take `CN1CCN(c2ncc3nc(-c4cc(F)cc(F)c4)c(=O)n(C4CC4)c3n2)CC1`: the max response was found to be 12.3%.

Turning to `COCCn1c(=O)c(C)nc2cnc(Oc3ccc(OC)cc3)nc21`, the max response is 29.1%.

For the molecule `CN(Cc1ccco1)c1ncncc1-c1ccoc1`, the max response was determined as 22.8%.

In the case of `CCNc1ncc2nc(-c3cn(C)c4ccccc34)c(=O)n(Cc3cccc(OC)c3)c2n1`, the max response was determined as 15.6%.

Regarding `c1ccc(Nc2cc(-c3ccoc3)ncn2)cc1`, the max response turned out to be 15%.

As for `Cn1c(=O)c(-c2cccs2)nc2cnc(OCc3ccccc3)nc21`, the max response was determined as 20.6%.
